What all share (test): HT-SELEX; 20 mM HEPES pH 7, 140 mM KCl, 5 mM NaCl, 1 mM K2HPO4, 2 mM MgSO4, 100 uM EGTA, ZnSO4, 0.1% Tween20; room temperature, 1 h; high values mean tight binding
What all share (conditions): protein: ivt; tags: eGFP (N-terminal); dsDNA, one strand shown

One assay deals with ZNF721 full-length (Homo sapiens, UniProt Q8TF20-2 1-923). Summed up:
(§1)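 A tagged transcription factor, either full-length or its DNA-binding-domain fragment, was made in HEK293 lysate or cell-free extract, immobilised on beads and incubated with a randomized 40-base DNA library for 1 h at room temperature in HEPES/KCl low-stringency buffer containing Tween20. Washed beads were heat-eluted, and the bound DNA was PCR-amplified over successive cycles and Illumina-sequenced at ~3 million 60 bp reads per sample. The binding signal is the relative k-mer count in selected reads, where a higher value means tighter binding.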

The next assay addresses ZNF721 DBD1 (Homo sapiens, UniProt Q8TF20-2 29-461). Summed up: as §1
Another assay deals with ZNF721 DBD2 (Homo sapiens, UniProt Q8TF20-2 395-923). The procedure, abridged: as §1

Results on 37 sequences are retold here after publication PMC13541613, “GHT-SELEX demonstrates unexpectedly high intrinsic sequence specificity and complex DNA binding of many human transcription factors”.

Sequence of ZNF721 DBD2 (Q8TF20 383-911): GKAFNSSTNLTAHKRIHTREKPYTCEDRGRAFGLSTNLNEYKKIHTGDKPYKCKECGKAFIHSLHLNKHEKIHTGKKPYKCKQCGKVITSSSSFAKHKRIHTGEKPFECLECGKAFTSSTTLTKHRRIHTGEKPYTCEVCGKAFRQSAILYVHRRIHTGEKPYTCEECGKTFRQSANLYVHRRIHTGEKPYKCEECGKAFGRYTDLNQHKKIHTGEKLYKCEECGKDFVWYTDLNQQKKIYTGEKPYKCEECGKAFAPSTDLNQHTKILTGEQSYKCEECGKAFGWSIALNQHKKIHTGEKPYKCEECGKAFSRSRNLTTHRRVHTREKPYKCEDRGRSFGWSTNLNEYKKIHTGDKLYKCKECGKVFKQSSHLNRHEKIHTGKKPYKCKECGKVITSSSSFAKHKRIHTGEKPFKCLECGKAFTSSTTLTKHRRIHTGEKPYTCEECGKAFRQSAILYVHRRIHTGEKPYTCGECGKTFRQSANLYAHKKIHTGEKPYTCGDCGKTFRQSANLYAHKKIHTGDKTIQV
Sequence of ZNF721 full-length (Q8TF20 other isoform, or with tags, fused parts or gaps): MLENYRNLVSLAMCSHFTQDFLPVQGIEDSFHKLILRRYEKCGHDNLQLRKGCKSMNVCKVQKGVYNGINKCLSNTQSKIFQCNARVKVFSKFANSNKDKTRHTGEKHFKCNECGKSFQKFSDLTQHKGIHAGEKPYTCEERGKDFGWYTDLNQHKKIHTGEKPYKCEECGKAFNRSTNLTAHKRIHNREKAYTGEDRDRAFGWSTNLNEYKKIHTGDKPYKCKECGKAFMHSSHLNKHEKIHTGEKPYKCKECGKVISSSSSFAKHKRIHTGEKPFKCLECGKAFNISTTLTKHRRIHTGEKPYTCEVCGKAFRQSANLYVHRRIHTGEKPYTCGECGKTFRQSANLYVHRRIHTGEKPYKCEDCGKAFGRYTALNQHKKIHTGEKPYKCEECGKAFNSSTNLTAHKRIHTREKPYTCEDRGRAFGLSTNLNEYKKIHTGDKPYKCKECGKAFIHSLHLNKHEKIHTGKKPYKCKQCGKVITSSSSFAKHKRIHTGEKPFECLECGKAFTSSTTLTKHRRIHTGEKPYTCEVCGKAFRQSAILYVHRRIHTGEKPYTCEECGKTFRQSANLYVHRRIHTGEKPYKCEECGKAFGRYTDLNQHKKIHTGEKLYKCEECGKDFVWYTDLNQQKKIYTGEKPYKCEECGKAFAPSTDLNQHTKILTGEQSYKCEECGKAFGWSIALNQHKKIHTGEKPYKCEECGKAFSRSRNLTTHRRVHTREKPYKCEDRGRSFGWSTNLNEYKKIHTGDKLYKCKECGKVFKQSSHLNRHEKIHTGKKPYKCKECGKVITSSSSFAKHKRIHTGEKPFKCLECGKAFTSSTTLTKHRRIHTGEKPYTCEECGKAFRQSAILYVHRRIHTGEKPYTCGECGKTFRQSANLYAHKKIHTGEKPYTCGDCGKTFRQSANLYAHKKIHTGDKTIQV
Sequence of ZNF721 DBD1 (Q8TF20 17-449): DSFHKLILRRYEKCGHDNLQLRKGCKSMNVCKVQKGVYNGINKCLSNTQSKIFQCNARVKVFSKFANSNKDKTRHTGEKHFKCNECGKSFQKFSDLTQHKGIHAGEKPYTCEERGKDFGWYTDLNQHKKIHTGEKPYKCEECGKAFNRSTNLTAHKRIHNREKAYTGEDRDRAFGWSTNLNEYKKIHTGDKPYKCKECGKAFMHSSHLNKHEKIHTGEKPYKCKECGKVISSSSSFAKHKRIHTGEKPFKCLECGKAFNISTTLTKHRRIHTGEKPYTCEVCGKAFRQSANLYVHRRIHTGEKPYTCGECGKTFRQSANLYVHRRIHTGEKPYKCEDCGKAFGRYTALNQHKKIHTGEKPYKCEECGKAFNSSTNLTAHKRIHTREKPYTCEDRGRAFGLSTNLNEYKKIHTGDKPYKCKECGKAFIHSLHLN

On to CCACCACCCG, for which the figures for the binding signal with ZNF721 full-length, with ZNF721 DBD1 and with ZNF721 DBD2 were 0.131 relative 10-mer count, 0.00564 relative 10-mer count and 0.00467 relative 10-mer count, respectively.
As to AAAAAAAGAG, the binding signal turned out to be 0.126 relative 10-mer count with ZNF721 full-length, 0.00949 relative 10-mer count in the assay with ZNF721 DBD1 and 0.0578 relative 10-mer count in the assay with ZNF721 DBD2.
Take ACCGCCCACC: the binding signal in the assay with ZNF721 full-length came out at 0.152 relative 10-mer count; with ZNF721 DBD1, 0.005 relative 10-mer count; with ZNF721 DBD2 it was 0.00204 relative 10-mer count.
CCCACCGACC: the binding signal was 0.127 relative 10-mer count in the assay with ZNF721 full-length, 0.00394 relative 10-mer count with ZNF721 DBD1 and 0.00455 relative 10-mer count with ZNF721 DBD2.
With CCCACCCACG, the figures for the binding signal with ZNF721 full-length, with ZNF721 DBD1 and in the assay with ZNF721 DBD2 were 0.141 relative 10-mer count, 0.00472 relative 10-mer count and 0.00551 relative 10-mer count, respectively.
Turning to CACGCCCACC, the binding signal with ZNF721 full-length stood at 0.123 relative 10-mer count; with ZNF721 DBD1 it was 0.00518 relative 10-mer count; with ZNF721 DBD2 it was 0.00947 relative 10-mer count.
In the case of AAAGCTATCC, the binding signal with ZNF721 full-length came out at 0.165 relative 10-mer count; in the assay with ZNF721 DBD1 it was 0.0786 relative 10-mer count; with ZNF721 DBD2 it was 0.00156 relative 10-mer count.
In the case of ACCCCGCCAC, the binding signal is 0.107 relative 10-mer count with ZNF721 full-length, 0.00482 relative 10-mer count with ZNF721 DBD1 and 0.00264 relative 10-mer count with ZNF721 DBD2.
Turning to CCCGACCCCA, the binding signal is 0.112 relative 10-mer count in the assay with ZNF721 full-length, 0.00399 relative 10-mer count with ZNF721 DBD1 and 0.0012 relative 10-mer count in the assay with ZNF721 DBD2.
Regarding CCCCCCCCCA, the binding signal with ZNF721 full-length stood at 0.16 relative 10-mer count; with ZNF721 DBD1 it was 0.00477 relative 10-mer count; with ZNF721 DBD2, 0.00312 relative 10-mer count.
In the case of CCCACCGCCC, the binding signal amounted to 0.319 relative 10-mer count with ZNF721 full-length, 0.0135 relative 10-mer count in the assay with ZNF721 DBD1 and 0.00551 relative 10-mer count with ZNF721 DBD2.
In the same order, the values of CCACCCCGAC are 0.136 relative 10-mer count, 0.00404 relative 10-mer count and 0.0024 relative 10-mer count.
GCCCCCCCCC: the binding signal stood at 0.112 relative 10-mer count in the assay with ZNF721 full-length, 0.00367 relative 10-mer count with ZNF721 DBD1 and 0.00276 relative 10-mer count in the assay with ZNF721 DBD2.
In the same order, the values of AGGTGGGGTG are 0.114 relative 10-mer count, 0.00532 relative 10-mer count and 0.00288 relative 10-mer count.
Take AAGCAGCGTA: the binding signal with ZNF721 full-length amounted to 0.162 relative 10-mer count; with ZNF721 DBD1, 0.00124 relative 10-mer count; with ZNF721 DBD2, 0.201 relative 10-mer count.
On to CACCCACACC, for which the figures for the binding signal with ZNF721 full-length, with ZNF721 DBD1 and in the assay with ZNF721 DBD2 were 0.127 relative 10-mer count, 0.0061 relative 10-mer count and 0.00395 relative 10-mer count, respectively.
As for CCCTCCACCC, the binding signal with ZNF721 full-length was found to be 0.321 relative 10-mer count; with ZNF721 DBD1, 0.0139 relative 10-mer count; in the assay with ZNF721 DBD2, 0.00731 relative 10-mer count.
In the same order, the values of CGCCCCCCTC are 0.116 relative 10-mer count, 0.00422 relative 10-mer count and 0.00204 relative 10-mer count.
As to CCATCCCACC, the binding signal is 0.138 relative 10-mer count in the assay with ZNF721 full-length, 0.00697 relative 10-mer count with ZNF721 DBD1 and 0.00575 relative 10-mer count with ZNF721 DBD2.
In the same order, the values of CCACCCCAGC are 0.102 relative 10-mer count, 0.00372 relative 10-mer count and 0.00252 relative 10-mer count.
In the same order, the values of GGGGTGGGGA are 0.194 relative 10-mer count, 0.0094 relative 10-mer count and 0.00264 relative 10-mer count.
Consider AAAAAAGCTC, for which the binding signal with ZNF721 full-length is 0.21 relative 10-mer count; with ZNF721 DBD1, 0.0749 relative 10-mer count; in the assay with ZNF721 DBD2, 0.00515 relative 10-mer count.
ACCCCCACCA: the binding signal in the assay with ZNF721 full-length is 0.145 relative 10-mer count; with ZNF721 DBD1, 0.00573 relative 10-mer count; with ZNF721 DBD2, 0.00503 relative 10-mer count.
As for CACCACCCTC, the results for the binding signal with ZNF721 full-length, with ZNF721 DBD1 and with ZNF721 DBD2 were 0.111 relative 10-mer count, 0.00537 relative 10-mer count and 0.00419 relative 10-mer count, respectively.
With CCGCCCCGCC, the values for the binding signal with ZNF721 full-length, with ZNF721 DBD1 and with ZNF721 DBD2 were 0.156 relative 10-mer count, 0.00592 relative 10-mer count and 0.00216 relative 10-mer count, respectively.
As for CCACCCGCCC, the binding signal in the assay with ZNF721 full-length was 0.235 relative 10-mer count; in the assay with ZNF721 DBD1, 0.00922 relative 10-mer count; in the assay with ZNF721 DBD2, 0.00443 relative 10-mer count.
Regarding ACCACCCCAC, the binding signal with ZNF721 full-length was determined as 0.201 relative 10-mer count; with ZNF721 DBD1, 0.0072 relative 10-mer count; with ZNF721 DBD2, 0.00479 relative 10-mer count.
For AAGCAGTACC, the binding signal with ZNF721 full-length was 0.153 relative 10-mer count; with ZNF721 DBD1 it was 0.0727 relative 10-mer count; in the assay with ZNF721 DBD2 it was 0.0326 relative 10-mer count.
Taken in the same sequence, the figures for ACCACCCACC were 0.242 relative 10-mer count, 0.00945 relative 10-mer count and 0.00875 relative 10-mer count.
For AACAAGCAGC, the binding signal stood at 0.132 relative 10-mer count with ZNF721 full-length, 0.0039 relative 10-mer count with ZNF721 DBD1 and 0.0997 relative 10-mer count in the assay with ZNF721 DBD2.
In the same order, the values of CCACCCCCGC are 0.203 relative 10-mer count, 0.0072 relative 10-mer count and 0.00264 relative 10-mer count.
With CCCCCGACCC, the binding signal with ZNF721 full-length came out at 0.181 relative 10-mer count; with ZNF721 DBD1, 0.00587 relative 10-mer count; in the assay with ZNF721 DBD2, 0.0018 relative 10-mer count.
In the same order, the values of ACCAAAAAAA are 0.128 relative 10-mer count, 0.00904 relative 10-mer count and 0.0723 relative 10-mer count.
For CCCACCCTAC, the values for the binding signal with ZNF721 full-length, with ZNF721 DBD1 and with ZNF721 DBD2 were 0.114 relative 10-mer count, 0.00748 relative 10-mer count and 0.0116 relative 10-mer count, respectively.
Regarding CCCCCCACGC, the binding signal with ZNF721 full-length stood at 0.139 relative 10-mer count; with ZNF721 DBD1, 0.00404 relative 10-mer count; with ZNF721 DBD2 it was 0.00324 relative 10-mer count.
In the case of CCACACCCCC, the values for the binding signal in the assay with ZNF721 full-length, in the assay with ZNF721 DBD1 and with ZNF721 DBD2 were 0.201 relative 10-mer count, 0.00738 relative 10-mer count and 0.00276 relative 10-mer count, respectively.
Consider AAAAAAGCGT, for which the binding signal in the assay with ZNF721 full-length is 0.276 relative 10-mer count; with ZNF721 DBD1, 0.0607 relative 10-mer count; in the assay with ZNF721 DBD2, 0.0512 relative 10-mer count.
